Our source for the outcome and AC50 values is PubChem BioAssay (EPA / NIEHS).

Records with an inconclusive call do not appear. A structure can be active in one record and inactive in another. Calls of active or inactive are those of the source. Rule for the calls, unless noted: active = hit-call score of the fitted dose curve at least 0.9, where 1 is the maximum; inactive = score below 0.9.

As a reminder, the AC50 is the concentration at which the activity in the assay is half-maximal.

For assay [1], the target named is human Peroxisome Proliferator-activated Receptor alpha (PPARa), PPARA (gene 5465) (UniProt Q07869). Nature of the assay: ATG_PPARa_TRANS: Attagene TRANS-FACTORIAL HepG2 Assay for human Peroxisome Proliferator-activated Receptor alpha (PPARa) (AID 2283001; active = hit-call score of the fitted dose curve at least 0.9, where 1 is the maximum). The method in brief: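 Reporter transcripts quantified by RT-PCR plus capillary electrophoresis after 24 h treatment, fitted upward relative to DMSO. Cells: human HepG2 transiently carrying multiple GAL4-UAS reporter units driven by NR-Gal4 chimeras.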

Read-out in assay [2]: Intercellular Adhesion Molecule 1 (ICAM1), ICAM1 (gene 3383)
Nature of the assay: BSK_3C_ICAM1: BioMAP Diversity Plus: 3C Assay for Intercellular Adhesion Molecule 1 (ICAM1) Biomarker Activity (AID 2283003). Particulars: primary human endothelial cells (HUVEC); actives raise or lower the signal. The method in brief: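 Chemicals are dosed onto primary human umbilical vein endothelium (3C system). After 24 h, ICAM-1 is measured by ELISA, and responses are fitted bidirectionally relative to DMSO.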

The target in assay [3] is Peroxisome proliferator-activated receptor gamma (Homo sapiens) (UniProt P37231). Nature of the assay: ATG_PPARg_TRANS: Attagene TRANS-FACTORIAL HepG2 Assay for human Peroxisome Proliferator-activated Receptor-gamma (PPARg) (AID 2283007; active = hit-call score of the fitted dose curve at least 0.9, where 1 is the maximum). The method, boiled down:
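Multiplexed reporter transcription units in HepG2, 24 h dosing, reporter transcripts quantified by fluorescent RT-PCR and capillary electrophoresis. Increase over DMSO scored.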

Assay [4] concerns the target Nuclear receptor subfamily 1 group I member 2 (Homo sapiens) (UniProt O75469). Nature of the assay: ATG_PXR_TRANS: Attagene TRANS-FACTORIAL HepG2 Assay for human Pregnane X Receptor (PXR) (AID 2283008; active = hit-call score of the fitted dose curve at least 0.9, where 1 is the maximum). The method in brief:
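Transient HepG2 transfectants carrying multiplexed reporter transcription units; PXR activity read through a Gal4 chimera. 24 h exposure. RT-PCR/CE fluorescence; upward curve fit referenced to DMSO.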

Assay [5] addresses human Retinoid X Receptor beta (RXRb), RXRB (gene 6257) (UniProt P28702). Nature of the assay: ATG_RXRb_TRANS: Attagene TRANS-FACTORIAL HepG2 Assay for human Retinoid X Receptor beta (RXRb) (AID 2283013; active = hit-call score of the fitted dose curve at least 0.9, where 1 is the maximum). The method in brief: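 Chimeric receptor-Gal4 activity was assessed in transiently transfected human HepG2 cells after 24 h exposure. Transcripts from GAL4-UAS reporters were quantified by fluorescent RT-PCR and capillary electrophoresis, with DMSO as negative control and baseline.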

Read-out in assay [6]: E-selectin (Homo sapiens) (UniProt P16581)
Description: BSK_3C_Eselectin: BioMAP Diversity Plus: 3C Assay for Eselectin Biomarker Activity (AID 2283015).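 For outcome: cell surface E-selectin protein quantified by ELISA 24 h after dosing.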 Particulars: primary human endothelial cells (HUVEC); actives raise or lower the signal. The method in brief: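 ELISA read-out of E-selectin on endothelial monolayers after 24 h chemical treatment. Human umbilical vein primary cells served as the system, with DMSO defining baseline activity for bidirectional fitting.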

Read-out in assay [7]: Interleukin-1 alpha (IL1a), IL1A (gene 3552)
Nature of the assay: BSK_BE3C_IL1a: BioMAP Diversity Plus: BE3C Assay for Interleukin-1 alpha (IL1a) Biomarker Activity (AID 2283016). Particulars: primary human bronchial epithelial cells; actives raise or lower the signal. The method, boiled down: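 Signal from IL-1a ELISA, taken 24 h after chemical dosing of human bronchial epithelial cells, is compared with DMSO as baseline using bidirectional curve fitting.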

Read-out in assay [8]: Monocyte Chemoattractant Protein-1 (MCP1), CCL2 (gene 6347)
Description: BSK_3C_MCP1: BioMAP Diversity Plus: 3C Assay for Monocyte Chemoattractant Protein-1 (MCP1) Biomarker Activity (AID 2283017). The conditions noted are these: primary human endothelial cells (HUVEC); actives raise or lower the signal. The method, boiled down: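 ELISA read-out of MCP-1 from human umbilical vein endothelial cell cultures harvested 24 h post-dosing. Gain or loss of signal was fitted relative to DMSO.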

Read-out in assay [9]: Monocyte Chemoattractant Protein-1 (MCP1), CCL2 (gene 6347)
Nature of the assay: BSK_4H_MCP1: BioMAP Diversity Plus: 4H Assay for Monocyte Chemoattractant Protein-1 (MCP1) Biomarker Activity (AID 2283018). The conditions noted are these: primary human endothelial cells (HUVEC); actives raise or lower the signal. The method, boiled down:
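Endothelial cells from umbilical vein were treated with test chemical, then after 24 h MCP-1 levels were quantified by ELISA; endpoint values came from bidirectional fitting with DMSO as baseline of activity.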

Read-out in assay [10]: Human Leukocyte Antigen - DR isotype (HLADR), HLA-DRA (gene 3122)
Nature of the assay: BSK_3C_HLADR: BioMAP Diversity Plus: 3C Assay for Human Leukocyte Antigen - DR isotype (HLADR) Biomarker Activity (AID 2283019).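 For outcome: ELISA of cell-surface HLA-DR on HUVEC 24 h after dosing.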 The conditions noted are these: primary human endothelial cells (HUVEC); actives raise or lower the signal. The method, boiled down:
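ELISA readout of surface HLA-DR on human umbilical vein endothelium, taken 24 h after chemical treatment. Gain- and loss-of-signal were both fitted relative to DMSO.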

Read-out in assay [11]: Interleukin-8 (IL8), CXCL8 (gene 3576)
Nature of the assay: BSK_3C_IL8: BioMAP Diversity Plus: 3C Assay for Interleukin-8 (IL8) Biomarker Activity (AID 2283020). Particulars: primary human endothelial cells (HUVEC); actives raise or lower the signal. The method in brief: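 Endothelial primary cells of human umbilical vein origin are dosed with chemical; after 24 h the IL-8 biomarker is measured by ELISA, and concentration–response is fitted in both directions versus DMSO.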

Read-out in assay [12]: Monokine induced gamma interferon (MIG), CXCL9 (gene 4283)
Description: BSK_3C_MIG: BioMAP Diversity Plus: 3C Assay for Monokine induced gamma interferon (MIG) Biomarker Activity (AID 2283021). Particulars: primary human endothelial cells (HUVEC); actives raise or lower the signal. The method, boiled down:
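Endothelial primary cells (human umbilical vein) are dosed with test chemical in the 3C system. MIG levels are measured by ELISA at 24 h and fitted in both directions relative to DMSO.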

Assay [13] concerns the target human Retinoic Acid Receptor beta (RARb), RARB (gene 5915) (UniProt P10826). Nature of the assay: ATG_RARb_TRANS: Attagene TRANS-FACTORIAL HepG2 Assay for human Retinoic Acid Receptor beta (AID 2283004; active = hit-call score of the fitted dose curve at least 0.9, where 1 is the maximum). The method, boiled down: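 Transient transfection of HepG2 with multiple reporter units → chemical dosing, 24 h → total RNA isolation → RT with oligo(dT) → reporter-specific PCR, 6-FAM primer extension, HpaI digest → capillary electrophoresis. Positive direction vs DMSO control.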

Assay [14] concerns the target Retinoic acid receptor alpha (Homo sapiens) (UniProt P10276). Nature of the assay: ATG_RARa_TRANS: Attagene TRANS-FACTORIAL HepG2 Assay for human Retinoic Acid Receptor alpha (RARa) (AID 2283005; active = hit-call score of the fitted dose curve at least 0.9, where 1 is the maximum). The method in brief:
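Reporter transcripts, measured by RT-PCR with fluorescent labeling and capillary electrophoresis after 24 h dosing, reflect activity of an exogenous human RARa–GAL4 fusion in transiently transfected HepG2. Fitted for increase relative to DMSO.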

A short description of assay [15]: BSK_3C_Proliferation: Cell Proliferation Assessment in the BioMAP Diversity Plus: 3C Assay (AID 2283006). The conditions noted are these: primary human endothelial cells (HUVEC). The method in brief: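 Cells (human umbilical vein endothelial, sub-confluent) receive test chemical; after 48 h they are fixed in 10% trichloroacetic acid, stained with 0.1% SRB and read at 560 nm. Activity is referenced to DMSO, fitting increases and decreases.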

Assay [16] concerns the target human Retinoic Acid Receptor gamma (RARg), RARG (gene 5916) (UniProt P13631). Nature of the assay: ATG_RARg_TRANS: Attagene TRANS-FACTORIAL HepG2 Assay for human Retinoic Acid Receptor gamma (RARg) (AID 2283009; active = hit-call score of the fitted dose curve at least 0.9, where 1 is the maximum). The method in brief:
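TRANS format measured activity of exogenous NR-GAL4 fusion (RARg) in transfected HepG2 liver cells after 24 h dosing. Induced reporter RNA was detected by RT-PCR/capillary electrophoresis fluorescence, analysed in the positive direction against DMSO.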

The target of assay [17] is human Thyroid Receptor alpha (THRa1), THRA (gene 7067) (UniProt P10827). Nature of the assay: ATG_THRa1_TRANS: Attagene TRANS-FACTORIAL HepG2 Assay for human Thyroid Receptor alpha (THRa1) (AID 2283014; active = hit-call score of the fitted dose curve at least 0.9, where 1 is the maximum). The method, boiled down: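 Reporter transcript induction, read by capillary electrophoresis of 6-FAM-labelled RT-PCR products, reflects activity of a transfected THRa1-Gal4 fusion in HepG2 liver cells. Cells were dosed for 24 h; activity was fitted in the positive direction against DMSO.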

Assay [18] deals with human Peroxisome Proliferator-activated Receptor delta (PPARd), PPARD (gene 5467) (UniProt Q03181). Description: ATG_PPARd_TRANS: Attagene TRANS-FACTORIAL HepG2 Assay for human Peroxisome Proliferator-activated Receptor delta (PPARd) (AID 2283002; active = hit-call score of the fitted dose curve at least 0.9, where 1 is the maximum). The method, boiled down: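 Read-out is induced reporter mRNA, quantified by RT-PCR with fluorescent labelling and capillary electrophoresis after 24 h dosing. Cells are HepG2 transiently carrying multiple GAL4-UAS reporter units driven by exogenous NR-GAL4 chimeras; DMSO serves as baseline.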

Assay [19] concerns the target human RAR-related Orphan Receptor beta (RORb), RORB (gene 6096) (UniProt Q92753). Nature of the assay: ATG_RORb_TRANS: Attagene TRANS-FACTORIAL HepG2 Assay for human RAR-related Orphan Receptor beta (RORb) (AID 2283010; active = hit-call score of the fitted dose curve at least 0.9, where 1 is the maximum). The method, boiled down: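 Transfect HepG2 with multiple GAL4-UAS reporter transcription units; dose chemicals for 24 h; isolate RNA, reverse-transcribe and PCR-amplify reporter sequences; label, digest and resolve fragments by capillary electrophoresis; fit increases relative to DMSO.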

Assay [20] deals with Retinoic acid receptor RXR-alpha (Homo sapiens) (UniProt P19793). Nature of the assay: ATG_RXRa_TRANS: Attagene TRANS-FACTORIAL HepG2 Assay for human Retinoid X Receptor alpha (RXRa) (AID 2283012; active = hit-call score of the fitted dose curve at least 0.9, where 1 is the maximum). The method in brief: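 Measures exogenous chimeric NR-GAL4 activity in transfected HepG2 liver cells after 24 h of dosing. Induced reporter mRNA was detected by RT-PCR with capillary electrophoresis, and gain of signal was analysed against DMSO.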
Retinoic acid receptor RXR-alpha (Homo sapiens), sequence (P19793 whole entry, looked up, the tested form may be a part): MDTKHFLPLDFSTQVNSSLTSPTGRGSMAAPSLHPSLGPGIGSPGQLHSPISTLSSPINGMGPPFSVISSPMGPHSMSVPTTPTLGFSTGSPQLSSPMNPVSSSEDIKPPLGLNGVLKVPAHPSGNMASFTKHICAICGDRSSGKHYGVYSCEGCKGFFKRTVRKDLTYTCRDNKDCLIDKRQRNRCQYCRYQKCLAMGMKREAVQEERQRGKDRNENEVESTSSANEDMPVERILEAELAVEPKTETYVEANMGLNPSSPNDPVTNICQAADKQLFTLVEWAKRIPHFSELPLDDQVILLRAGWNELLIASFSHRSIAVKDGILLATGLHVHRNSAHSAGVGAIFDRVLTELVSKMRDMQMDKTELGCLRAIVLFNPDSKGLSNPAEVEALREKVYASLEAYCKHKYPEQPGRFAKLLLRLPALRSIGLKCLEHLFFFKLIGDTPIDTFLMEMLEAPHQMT

E-selectin (Homo sapiens), sequence (P16581 whole entry, looked up): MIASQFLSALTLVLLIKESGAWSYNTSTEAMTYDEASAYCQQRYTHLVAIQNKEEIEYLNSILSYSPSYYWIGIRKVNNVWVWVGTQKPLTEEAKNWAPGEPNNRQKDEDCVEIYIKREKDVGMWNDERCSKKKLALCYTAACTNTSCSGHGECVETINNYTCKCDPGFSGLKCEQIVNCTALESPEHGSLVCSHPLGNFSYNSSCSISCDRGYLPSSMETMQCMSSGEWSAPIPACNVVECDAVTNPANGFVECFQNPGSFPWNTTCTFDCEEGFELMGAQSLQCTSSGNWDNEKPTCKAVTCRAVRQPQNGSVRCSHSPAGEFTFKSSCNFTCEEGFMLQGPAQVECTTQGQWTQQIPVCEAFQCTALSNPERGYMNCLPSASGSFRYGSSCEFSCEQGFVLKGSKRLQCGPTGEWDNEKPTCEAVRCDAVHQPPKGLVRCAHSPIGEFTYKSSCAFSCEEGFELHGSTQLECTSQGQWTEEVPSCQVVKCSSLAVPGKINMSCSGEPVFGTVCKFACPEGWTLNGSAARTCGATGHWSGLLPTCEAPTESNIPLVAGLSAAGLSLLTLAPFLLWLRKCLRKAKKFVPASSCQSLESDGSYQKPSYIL
human Peroxisome Proliferator-activated Receptor alpha (PPARa), PPARA (gene 5465), sequence (Q07869 whole entry, looked up, the tested form may be a part): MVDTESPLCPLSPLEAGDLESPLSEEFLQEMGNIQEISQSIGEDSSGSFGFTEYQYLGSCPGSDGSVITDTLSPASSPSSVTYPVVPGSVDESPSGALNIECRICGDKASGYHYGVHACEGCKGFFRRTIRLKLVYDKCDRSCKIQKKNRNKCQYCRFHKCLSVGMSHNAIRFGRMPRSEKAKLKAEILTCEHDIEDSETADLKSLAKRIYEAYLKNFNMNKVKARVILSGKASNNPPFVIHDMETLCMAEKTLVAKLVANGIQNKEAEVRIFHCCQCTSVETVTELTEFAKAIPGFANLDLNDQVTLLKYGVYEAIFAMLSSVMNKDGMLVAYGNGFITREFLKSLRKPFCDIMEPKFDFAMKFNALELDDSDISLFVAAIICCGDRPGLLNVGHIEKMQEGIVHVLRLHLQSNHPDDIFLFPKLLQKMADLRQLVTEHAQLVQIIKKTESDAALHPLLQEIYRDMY
human Retinoid X Receptor beta (RXRb), RXRB (gene 6257), sequence (P28702 whole entry, looked up, the tested form may be a part): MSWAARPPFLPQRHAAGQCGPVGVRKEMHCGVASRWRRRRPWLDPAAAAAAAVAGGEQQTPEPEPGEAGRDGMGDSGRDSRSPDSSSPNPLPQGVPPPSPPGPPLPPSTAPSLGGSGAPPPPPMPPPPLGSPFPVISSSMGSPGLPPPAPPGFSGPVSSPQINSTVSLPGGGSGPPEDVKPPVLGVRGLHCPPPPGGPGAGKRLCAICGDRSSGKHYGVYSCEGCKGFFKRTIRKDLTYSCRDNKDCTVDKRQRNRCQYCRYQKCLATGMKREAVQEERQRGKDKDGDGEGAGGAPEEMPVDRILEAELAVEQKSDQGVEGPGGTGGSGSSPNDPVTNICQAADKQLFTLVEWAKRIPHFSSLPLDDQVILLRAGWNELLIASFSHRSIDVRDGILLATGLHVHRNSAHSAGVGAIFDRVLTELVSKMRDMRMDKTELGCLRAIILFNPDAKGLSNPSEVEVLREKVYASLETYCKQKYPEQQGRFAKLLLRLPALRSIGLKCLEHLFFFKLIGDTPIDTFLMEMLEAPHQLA
human RAR-related Orphan Receptor beta (RORb), RORB (gene 6096), sequence (Q92753 whole entry, looked up, the tested form may be a part): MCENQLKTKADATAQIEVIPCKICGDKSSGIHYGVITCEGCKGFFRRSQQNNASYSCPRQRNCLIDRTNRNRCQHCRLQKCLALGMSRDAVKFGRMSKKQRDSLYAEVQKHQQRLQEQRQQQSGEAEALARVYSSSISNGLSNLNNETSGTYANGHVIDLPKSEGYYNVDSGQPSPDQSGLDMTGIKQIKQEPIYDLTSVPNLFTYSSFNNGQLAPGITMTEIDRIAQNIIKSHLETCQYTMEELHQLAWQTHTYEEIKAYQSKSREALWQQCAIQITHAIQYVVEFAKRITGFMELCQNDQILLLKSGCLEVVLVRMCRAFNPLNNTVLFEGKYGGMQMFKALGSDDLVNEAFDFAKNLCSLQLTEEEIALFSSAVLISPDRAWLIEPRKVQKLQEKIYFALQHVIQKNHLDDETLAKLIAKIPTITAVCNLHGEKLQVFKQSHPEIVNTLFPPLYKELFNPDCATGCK
Peroxisome proliferator-activated receptor gamma (Homo sapiens), sequence (P37231 whole entry, looked up): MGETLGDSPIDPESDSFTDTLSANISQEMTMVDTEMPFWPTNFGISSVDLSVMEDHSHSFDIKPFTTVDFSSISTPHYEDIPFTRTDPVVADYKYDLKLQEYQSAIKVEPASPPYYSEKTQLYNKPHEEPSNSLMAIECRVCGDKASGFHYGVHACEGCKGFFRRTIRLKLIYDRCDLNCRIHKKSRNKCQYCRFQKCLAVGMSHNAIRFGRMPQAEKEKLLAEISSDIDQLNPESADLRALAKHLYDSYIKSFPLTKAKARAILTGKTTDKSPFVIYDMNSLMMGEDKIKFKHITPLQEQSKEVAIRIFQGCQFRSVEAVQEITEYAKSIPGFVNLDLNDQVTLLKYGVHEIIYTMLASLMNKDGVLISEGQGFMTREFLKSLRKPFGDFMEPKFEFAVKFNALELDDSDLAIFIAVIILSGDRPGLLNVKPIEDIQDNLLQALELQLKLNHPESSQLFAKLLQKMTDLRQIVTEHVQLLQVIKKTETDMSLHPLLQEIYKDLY
human Retinoic Acid Receptor gamma (RARg), RARG (gene 5916), sequence (P13631 whole entry, looked up, the tested form may be a part): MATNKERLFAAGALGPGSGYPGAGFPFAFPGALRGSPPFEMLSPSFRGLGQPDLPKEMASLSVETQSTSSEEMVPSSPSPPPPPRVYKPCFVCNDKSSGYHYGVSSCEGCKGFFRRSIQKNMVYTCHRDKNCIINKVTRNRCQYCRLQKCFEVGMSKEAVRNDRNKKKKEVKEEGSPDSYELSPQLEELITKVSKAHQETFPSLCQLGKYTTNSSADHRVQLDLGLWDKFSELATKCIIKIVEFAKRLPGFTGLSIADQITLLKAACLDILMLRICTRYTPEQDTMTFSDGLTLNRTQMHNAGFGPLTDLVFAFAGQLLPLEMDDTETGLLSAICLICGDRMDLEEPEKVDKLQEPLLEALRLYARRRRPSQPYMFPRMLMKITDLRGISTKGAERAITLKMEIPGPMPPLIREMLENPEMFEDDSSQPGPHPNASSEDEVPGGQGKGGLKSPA
human Thyroid Receptor alpha (THRa1), THRA (gene 7067), sequence (P10827 whole entry, looked up, the tested form may be a part): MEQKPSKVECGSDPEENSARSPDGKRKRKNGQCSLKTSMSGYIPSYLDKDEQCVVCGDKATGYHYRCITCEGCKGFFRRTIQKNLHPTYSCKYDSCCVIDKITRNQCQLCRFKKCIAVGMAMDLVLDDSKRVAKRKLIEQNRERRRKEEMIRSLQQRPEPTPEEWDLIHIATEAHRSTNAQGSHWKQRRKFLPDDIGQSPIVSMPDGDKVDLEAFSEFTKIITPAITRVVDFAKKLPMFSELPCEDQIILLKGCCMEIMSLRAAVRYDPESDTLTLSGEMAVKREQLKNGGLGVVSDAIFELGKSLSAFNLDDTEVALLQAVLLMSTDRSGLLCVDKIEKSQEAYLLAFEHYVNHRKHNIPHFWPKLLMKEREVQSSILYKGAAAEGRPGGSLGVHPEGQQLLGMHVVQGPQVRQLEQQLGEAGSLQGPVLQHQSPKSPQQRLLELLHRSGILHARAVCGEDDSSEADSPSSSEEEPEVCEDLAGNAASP
Nuclear receptor subfamily 1 group I member 2 (Homo sapiens), sequence (O75469 whole entry, looked up, the tested form may be a part): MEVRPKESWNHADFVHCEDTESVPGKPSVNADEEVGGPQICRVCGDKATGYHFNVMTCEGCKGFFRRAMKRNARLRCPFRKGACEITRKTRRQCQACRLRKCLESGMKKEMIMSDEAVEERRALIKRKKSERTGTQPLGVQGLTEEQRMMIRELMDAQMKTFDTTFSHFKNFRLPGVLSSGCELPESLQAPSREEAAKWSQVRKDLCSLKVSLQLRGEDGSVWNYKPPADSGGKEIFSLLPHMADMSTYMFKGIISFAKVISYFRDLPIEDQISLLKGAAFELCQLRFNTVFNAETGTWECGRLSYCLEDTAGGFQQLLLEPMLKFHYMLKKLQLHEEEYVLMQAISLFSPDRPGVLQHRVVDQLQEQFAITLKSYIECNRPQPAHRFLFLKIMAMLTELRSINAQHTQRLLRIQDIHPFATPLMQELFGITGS
Retinoic acid receptor alpha (Homo sapiens), sequence (P10276 whole entry, looked up, the tested form may be a part): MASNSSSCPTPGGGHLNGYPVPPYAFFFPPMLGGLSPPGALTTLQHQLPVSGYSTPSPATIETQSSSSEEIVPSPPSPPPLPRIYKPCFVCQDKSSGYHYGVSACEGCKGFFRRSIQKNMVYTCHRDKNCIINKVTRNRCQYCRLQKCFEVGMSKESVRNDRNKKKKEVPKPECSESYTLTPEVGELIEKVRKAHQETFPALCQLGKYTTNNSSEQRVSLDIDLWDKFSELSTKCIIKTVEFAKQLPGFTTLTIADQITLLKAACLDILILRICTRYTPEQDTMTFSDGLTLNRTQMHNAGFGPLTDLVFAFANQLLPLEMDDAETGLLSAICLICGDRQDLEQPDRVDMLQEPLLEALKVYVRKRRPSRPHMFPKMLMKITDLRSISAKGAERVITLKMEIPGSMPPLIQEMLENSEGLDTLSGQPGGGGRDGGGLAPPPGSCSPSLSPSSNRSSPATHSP

`CCCCCOC(=O)c1ccccc1C(=O)OCCCCC`: the outcome in assay [1], in assay [2], in [5], in assay [6], in assay [7] and in [8] was inactive. Also, the outcome in assay [9], in assay [11] and in [12] was inactive. Besides, the AC50 is 49.7 µM (active) in assay [3], 27.9 µM (active) in [4] and 20 µM (active) in assay [10].
Turning to `CC(O)CCO` (stereo unspecified), the result in assay [2], in [13], in [14], in assay [15], in assay [16] and in [17] was inactive. Moreover, the result in assay [6], in assay [7], in assay [8], in assay [9], in assay [10] and in [11] was inactive. Also, the outcome in assay [12] was inactive. Also, the values for the half-maximal activity concentration (AC50) in [4] and in assay [5] were 24.1 µM (active) and 6.17 µM (active), respectively.
Consider `c1ccc2c(c1)oc1ccccc12`, for which the outcome in [1], in assay [2], in [17], in [6], in assay [7] and in [8] was inactive. Moreover, the outcome in [9], in assay [10], in assay [11] and in [12] was inactive.
In the case of `O=C(N[C@H](c1ccccc1)[C@@H]1CN2CCC1CC2)c1c(Cl)ccc(C(F)(F)F)c1Cl`, the result in assay [18], in assay [2], in [5], in assay [6], in assay [9] and in [10] was inactive. Also, the result in assay [12] was inactive. Besides, the AC50 was 0.226 µM (active) in [4], 44.5 µM (active) in assay [7], 14.3 µM (active) in assay [8] and 19 µM (active) in assay [11].
`Nc1cc(Cl)cc(C(=O)O)c1Cl`: the outcome in assay [1], in assay [2], in assay [15], in [3], in [16] and in assay [19] was inactive. Further, the molecule was called inactive in assay [17], in [6], in assay [7], in assay [8], in assay [9] and in [10]. The outcome in assay [11] and in assay [12] was inactive.
Turning to `c1ccc(NNc2ccccc2)cc1`, the result in assay [1], in [2], in [15], in assay [4], in assay [19] and in assay [20] was inactive. The call in assay [17], in assay [6], in [7], in [8], in [9] and in assay [10] was inactive. Also, the outcome in [11] and in assay [12] was inactive. The AC50 in assay [5] was 100 µM (active).
Take `C[C@]12C=CC3=C4CCC(=O)C=C4CC[C@H]3[C@@H]1CC[C@@H]2O`: the call in assay [1], in assay [2], in assay [3], in assay [4], in assay [19] and in assay [20] was inactive. In addition, the result in assay [5], in [17], in assay [7], in assay [8], in assay [9] and in assay [11] was inactive. In addition, in [12], the outcome was inactive. The AC50 in [4] was 26.9 µM (active); in assay [6], 9.4 µM (active); in [10], 20 µM (active).
Turning to `[As]#[In]`, the outcome in [2], in assay [13], in assay [14], in assay [16], in [19] and in [20] was inactive. For the same molecule, the call in assay [5], in assay [17], in assay [6], in [7], in assay [8] and in [9] was inactive. The outcome in assay [10], in [11] and in assay [12] was inactive.
On to `O=C(Oc1ccc(Br)cc1)N1CCN2CCC1CC2`, for which the molecule was classed as inactive in assay [1], in assay [2], in [3], in [4], in assay [16] and in assay [20]. Moreover, the result in assay [6], in [7], in assay [8], in assay [9], in assay [10] and in [11] was inactive. Further, the result in assay [12] was inactive.
